High-throughput results (PubChem BioAssay)
An excerpt weighted towards active compounds, which were near 5.7% of everything screened.
JMJD2E inh – inhibitors of human JMJD2E histone demethylase. hit rate 1.6% among 230,000. JMJD2E catalytic domain, FDH-coupled NADH fluorescence (FDH is formaldehyde dehydrogenase). B2RXH2. Potency, µM (doses to about 57.1 µM), inactives show at the top dose activity change, negative = inhibition, hits mostly inhibitors; active = well fitted inhibition curve with a large enough effect, not every such curve was filed as active; inconclusive = small, poorly fitted or top-dose-only effect, or another doubt; inactive = no such curve, though single readings can be large or run the other way;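 also: potency is read from the fitted curve at half-maximal effect; 0% = wells with enzyme and -100% = buffer wells without enzyme; nearly all actives have a fitted effect of over 50% in size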
Target sequence (B2RXH2 1-337 limits assumed): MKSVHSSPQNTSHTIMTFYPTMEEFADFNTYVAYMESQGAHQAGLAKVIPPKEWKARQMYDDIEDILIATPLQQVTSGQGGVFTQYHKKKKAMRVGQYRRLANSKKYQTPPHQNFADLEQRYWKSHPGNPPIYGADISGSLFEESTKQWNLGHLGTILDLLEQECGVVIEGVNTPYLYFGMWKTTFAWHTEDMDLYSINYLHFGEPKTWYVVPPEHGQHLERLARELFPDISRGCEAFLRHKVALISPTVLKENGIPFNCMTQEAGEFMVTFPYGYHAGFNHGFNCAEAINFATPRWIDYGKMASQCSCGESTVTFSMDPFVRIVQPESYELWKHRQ
L3MBTL1 inh – L3MBTL1 (human) inhibition; Potency, µM (series often up to 57.1 µM), for inactives: at the top dose activity, negative = inhibition, hits mostly inhibitors; Q9Y468; AlphaScreen L3MBTL1–H3K9me1 peptide binding; hit rate 0.66% among 230,000; AID 485360; also: potency is read from the fitted curve at half-maximal effect; % is scaled to controls: 0 for no effect and ±100 for the full control effect; nearly all actives have a fitted effect of over 60% in size
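L3MBTL1 (50 nM) pre-complexed 30 min with biotinylated H3(1-15)K9me1 peptide (75 nM), then compounds added for 30 min at room temperature; AlphaScreen streptavidin donor/nickel chelate acceptor beads (10 ug/mL final) read after 30 min dark incubation.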
HP1b chromo inh – blocks HP1-beta chromodomain binding to methylated histone tails. P83916. AlphaScreen HP1-beta / biotin-H3K9me3 peptide binding. Potency, µM (highest dose often 114 µM), without a hit: at the top dose activity change, negative = inhibition, actives largely listed as inhibitors. hit rate 0.56% among 390,000. AID 540317; also: potency is read from the fitted curve at half-maximal effect; nearly all actives have a fitted effect of over 70% in size
Target sequence (P83916 whole entry, looked up): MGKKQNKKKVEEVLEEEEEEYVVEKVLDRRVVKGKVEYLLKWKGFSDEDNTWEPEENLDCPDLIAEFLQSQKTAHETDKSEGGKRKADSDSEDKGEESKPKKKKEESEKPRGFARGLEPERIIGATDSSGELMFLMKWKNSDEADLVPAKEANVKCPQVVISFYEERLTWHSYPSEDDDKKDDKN
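HP1-beta protein (50 nM final) preincubated 30 min at room temperature with biotinylated H3(1-18)K9me3 peptide (50 nM) in PBS pH 7.4, 0.01% Tween-20, then compound added for 30 min. AlphaScreen streptavidin donor/nickel chelate acceptor beads (10 ug/mL final), 30 min dark, luminescence read.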
PI5P4Ka inh – PI5P4K alpha (human) kinase inhibition | P48426 | PI5P4Kalpha enzyme, ADP-Glo luminescence, 60 min; active compounds read low | max response, % | hit rate 1.2% among 330,000; active = max response of -50% or lower; inconclusive = between -30% and -50%; inactive = -30% or higher; also: value at the top dose of about 77 µM; % is scaled to controls: 0 for no effect and ±100 for the full control effect
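Quantitative HTS of the MLSMR library against PI5P4Kalpha with substrate. ATP added last at 5 microM final; room temperature, 60 minutes. Remaining ATP depleted, ADP converted and read as luminescence.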
BAZ2B block – BAZ2B (human) inhibition. Q9UIF8. AlphaScreen BAZ2B-H3K14Ac peptide displacement. Potency, µM (doses to about 114 µM), without a hit: at the highest dose activity change, negative = inhibition, actives largely listed as inhibitors. hit rate 4.4% among 360,000. AID 504333; also: potency is read from the fitted curve at half-maximal effect; % is scaled to controls: 0 for no effect and ±100 for the full control effect; nearly all actives have a fitted effect of over 60% in size
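AlphaScreen luminescence quantifies BAZ2B engagement of H3K14Ac peptide; the protein and biotinylated peptide are both at 50 nM final, buffer PBS pH 7.4 with 0.01% Tween-20, all steps at room temperature.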
JMJD2A Tudor inh – inhibitors of human JMJD2A Tudor domain. O75164. AlphaScreen JMJD2A-Tudor / H3K4me3 peptide binding. Potency, µM (titrated, usually from 114 µM), without a hit: at the highest dose activity change, negative = inhibition, most hits filed as inhibitors. hit rate 4.4% among 390,000. AID 504339; also: potency is read from the fitted curve at half-maximal effect; % is scaled to controls: 0 for no effect and ±100 for the full control effect; nearly all actives have a fitted effect of over 50% in size
Active calls of the source: *; ! = not confirmed by another sample; [ ] = remark or other dose. Unless noted, calls follow the shape of the dose curve; as a rule, active = well fitted inhibition curve with a large enough effect; inconclusive = small, poorly fitted or top-dose-only effect; inactive = no such curve, though single readings can be large or run the other way.

How did Cc1cccc(C)c1NC(=O)CSc1nnc(NC(=O)CN2CCOCC2)s1 do in these assays?
JMJD2E inh: 13%; L3MBTL1 inh: -1%; HP1b chromo inh: 11%; PI5P4Ka inh: -1; BAZ2B block: inconclusive; JMJD2A Tudor inh: 89µM*

What do the screens show for `COc1ccc(NC(=S)N2CCN(C(c3ccccc3)c3ccccc3)CC2)cc1OC`?
JMJD2E inh: -4%; L3MBTL1 inh: -15%; HP1b chromo inh: -16%; PI5P4Ka inh: 9; BAZ2B block: inconclusive; JMJD2A Tudor inh: inconclusive

Results for CCOc1ccc(CCNC(=O)c2ccc(C)c(-n3c(C)nc4cccnc43)c2)cc1OCC ?
HP1b chromo inh: 42%; BAZ2B block: -9%; JMJD2A Tudor inh: -4%

Results for CC1CC(C)CN(C(=O)c2ccc3c(c2NCCO)C(=O)c2ccccc2C3=O)C1 (centres undefined) ?
JMJD2E inh: -8%; HP1b chromo inh: 45µM*; PI5P4Ka inh: -6; BAZ2B block: inconclusive; JMJD2A Tudor inh: 14µM*

What do the screens show for `Cc1ccc(NC(=O)CC(C(=O)O)c2ccccc2)cc1` (centres undefined)?
JMJD2E inh: 6%; L3MBTL1 inh: 1%; HP1b chromo inh: 10%; PI5P4Ka inh: 10; BAZ2B block: 12%; JMJD2A Tudor inh: -13%

Results for COc1ccccc1-c1cnc(C(O)c2ccc(C)cc2C)[nH]1 (centres undefined) ?
PI5P4Ka inh: -1

Results for COc1cc(/C=N/Nc2ccc3ccccc3c2)ccc1OC(=O)c1ccco1 ?
JMJD2E inh: 20µM*; L3MBTL1 inh: -1%; HP1b chromo inh: 17%; PI5P4Ka inh: -15; BAZ2B block: -35%; JMJD2A Tudor inh: -15%

Results for COCCn1c(Cc2ccccc2)nnc1SCC(=O)NC1CC1 ?
HP1b chromo inh: -20%; PI5P4Ka inh: -3; BAZ2B block: -10%; JMJD2A Tudor inh: -20%

Results for COc1ccccc1CNS(=O)(=O)c1ccc(-c2cnc(C3CC3)o2)cc1 ?
HP1b chromo inh: 2%[57 µM]; PI5P4Ka inh: 2; BAZ2B block: 89µM*!; JMJD2A Tudor inh: -36%

How did COc1ccc(N2CCN(Cc3nc4c(c(=O)n(C)c(=O)n4C)n3C(C)C)CC2)cc1 do in these assays?
HP1b chromo inh: 21%; BAZ2B block: 2%; JMJD2A Tudor inh: -11%

Results for C=CC(=O)Nc1cccc(Oc2ccnc(Nc3ccc(N4CCN(C)CC4)cc3)n2)c1 ?
HP1b chromo inh: inconclusive; PI5P4Ka inh: -10; JMJD2A Tudor inh: 45µM*

How did CC(O)CNCCCOc1cccc(Oc2ccccc2)c1 (centres undefined) do in these assays?
JMJD2E inh: inconclusive; L3MBTL1 inh: 4%; HP1b chromo inh: 15%; PI5P4Ka inh: -3; BAZ2B block: 28µM*; JMJD2A Tudor inh: 22µM*

How did CC(C)C[C@H](NC(=O)c1nc[nH]c1C(=O)NC1CCNCC1)C(=O)OC(C)(C)C do in these assays?
L3MBTL1 inh: -4%; HP1b chromo inh: 21%; PI5P4Ka inh: -4; BAZ2B block: 79µM*; JMJD2A Tudor inh: inconclusive

Results for O=C(O)c1cc(N2CCCC2)ccn1 ?
HP1b chromo inh: -5%; PI5P4Ka inh: 1; JMJD2A Tudor inh: 3.2µM*

Results for COc1cc(/C=N/N(c2ccccc2)c2ccccc2)ccc1O ?
L3MBTL1 inh: -18%; HP1b chromo inh: -33%; PI5P4Ka inh: 26; BAZ2B block: 45µM*; JMJD2A Tudor inh: 32µM*

How did N#CC1=C(N)n2c(s/c(=C\c3ccco3)c2=O)=C(C#N)C1c1ccco1 (centres undefined) do in these assays?
JMJD2E inh: inconclusive; L3MBTL1 inh: 25µM*; HP1b chromo inh: 79µM*; PI5P4Ka inh: -70*; BAZ2B block: inconclusive; JMJD2A Tudor inh: 56µM*

What do the screens show for `COc1cccc(NC(=O)CCSc2nc(-c3ccco3)cc(C(F)(F)F)n2)c1`?
HP1b chromo inh: 47%; BAZ2B block: 8%; JMJD2A Tudor inh: 7%

What do the screens show for `CCn1c2ccccc2c2cc(/C=C(/C#N)C(N)=S)ccc21`?
HP1b chromo inh: inconclusive; PI5P4Ka inh: -8; JMJD2A Tudor inh: 20µM*

How did COc1ccc(OC)c(CN2CCSCC2)c1 do in these assays?
L3MBTL1 inh: -3%; HP1b chromo inh: inconclusive; PI5P4Ka inh: 8; BAZ2B block: inconclusive; JMJD2A Tudor inh: 1.8µM*

Results for c1ccc(-c2nc(-c3ccco3)cs2)nc1 ?
JMJD2E inh: inconclusive; L3MBTL1 inh: -4%; HP1b chromo inh: -26%; BAZ2B block: 6%; JMJD2A Tudor inh: -36%

How did CCCN(CCC)C(=O)Cn1c(=O)n(-c2ccc(C)c(C)c2)c(=O)c2c3c(sc21)CCCCC3 do in these assays?
HP1b chromo inh: 19%; BAZ2B block: 2%; JMJD2A Tudor inh: -1%

What do the screens show for `COc1ccc(OCCN2C(=O)c3ccccc3C2=O)c([N+](=O)[O-])c1`?
HP1b chromo inh: 39%; PI5P4Ka inh: -2; BAZ2B block: -7%; JMJD2A Tudor inh: -20%

How did O=C(/C=C1\NC2(CCCC2)Cc2ccccc21)C(=O)N/N=C/c1ccc(O)c(O)c1 do in these assays?
JMJD2E inh: -3%; L3MBTL1 inh: 14µM*; HP1b chromo inh: inconclusive; PI5P4Ka inh: inconclusive; BAZ2B block: 40µM*; JMJD2A Tudor inh: 10µM*

What do the screens show for `CCCNC(=S)Nc1c(C)n(C)n(-c2ccccc2)c1=O`?
JMJD2E inh: 8%; L3MBTL1 inh: 1%[11.4 µM]; HP1b chromo inh: 48%; PI5P4Ka inh: 1; BAZ2B block: -29%; JMJD2A Tudor inh: -10%

How did Cc1ccc(S(=O)(=O)Oc2ccc(/C=C3/C(=N)N4C(=NC3=O)SN=C4S(C)(=O)=O)cc2)cc1 do in these assays?
HP1b chromo inh: -7%[57 µM]; PI5P4Ka inh: -59*; BAZ2B block: inconclusive; JMJD2A Tudor inh: inconclusive

What do the screens show for `CCc1ccc2c(O)c3c(cc2c1C(=O)OC)C(=O)c1c(O)ccc(O)c1C3=O`?
JMJD2E inh: 2.8µM*

What do the screens show for `O=C(c1ccccc1Cl)N1CCC(N2CCC(C(=O)N3CCCC3)CC2)CC1`?
HP1b chromo inh: 15%; PI5P4Ka inh: 4; BAZ2B block: -6%[57.1 µM]; JMJD2A Tudor inh: -23%

What do the screens show for `COc1ccc2c(c1)c1c(c(=O)n(-c3ccccc3C)c(=O)n1Cc1cccc(C(F)(F)F)c1)n2C`?
HP1b chromo inh: 51%; BAZ2B block: -1%; JMJD2A Tudor inh: 17%

How did CC[C@H](C)[C@@H](NC(=O)O[C@@H]1Cc2cc(OC)ccc2O[C@H]1c1cccc(OC)c1)C(=O)OC do in these assays?
JMJD2E inh: 5%

Results for Cc1nc(N)sc1-c1csc(N(C)c2ccc(O)cc2)n1 ?
JMJD2E inh: -20%; L3MBTL1 inh: -10%; HP1b chromo inh: -54%; BAZ2B block: -69%; JMJD2A Tudor inh: 56µM*
